High-throughput results: PubChem BioAssay, Buhrlage Lab, Dana-Farber Cancer Institute and Novartis Institutes for BioMedical Research (Cambridge, Mass)
USP28 inh: human USP28 deubiquitinase inhibition. purified USP28, Ub-rhodamine cleavage fluorescence, 30 min. inhibition, % at 25 µM. 47,000 compounds, 3% hits
OTUD3 block: human OTUD3 deubiquitinase inhibition; 47,000 compounds, 0.7% hits; Q5T2D3; purified OTUD3, Ub-rhodamine fluorescence, 2 h; inhibition, % at 25 µM
USP17 block: blocks human USP17 ubiquitin-rhodamine cleavage | inhibition, % at 50 µM | 47,000 compounds, 6.5% hits | purified USP17, Ub-rhodamine cleavage fluorescence, 3 h | A8MUK1 | AID 1645855
Target sequence (A8MUK1 whole entry, looked up): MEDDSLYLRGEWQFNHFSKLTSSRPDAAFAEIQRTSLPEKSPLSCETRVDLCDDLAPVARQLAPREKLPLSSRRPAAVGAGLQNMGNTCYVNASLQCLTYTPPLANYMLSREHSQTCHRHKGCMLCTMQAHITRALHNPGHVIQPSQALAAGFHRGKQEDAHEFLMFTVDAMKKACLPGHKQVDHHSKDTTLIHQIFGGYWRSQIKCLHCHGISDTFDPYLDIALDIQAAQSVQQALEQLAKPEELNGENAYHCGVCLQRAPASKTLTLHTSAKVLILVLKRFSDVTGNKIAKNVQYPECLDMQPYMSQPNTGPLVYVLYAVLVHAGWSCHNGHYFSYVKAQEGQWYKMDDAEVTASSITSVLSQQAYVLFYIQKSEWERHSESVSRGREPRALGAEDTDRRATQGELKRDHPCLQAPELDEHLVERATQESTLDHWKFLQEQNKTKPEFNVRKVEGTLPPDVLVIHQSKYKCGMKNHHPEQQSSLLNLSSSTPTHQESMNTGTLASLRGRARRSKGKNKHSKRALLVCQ
USP30 block: inhibitors of human USP30 deubiquitinase; 47,000 compounds, 5.3% hits; Q70CQ3; inhibition, % at 25 µM; purified USP30, Ub-rhodamine cleavage fluorescence
* marks the source's active call; other numbers are inactive results; x = not tested or not shown. Only some compounds are listed: those with a hit (about 12% of all), similar ones and a draw of the others. Rule as the data show it: active = inhibition above about 30%; inactive = the rest.

SMILES	USP28 inh	OTUD3 block	USP17 block	USP30 block
CC(C)Oc1ccc(C(=O)CN2C(=O)COc3ccccc3C2=O)cc1Cl	26.9	14.5	11.1	29.9
CCCN1Cc2cccc(C(=O)NCc3ccc(OC)cc3)c2C1=O	10.6	-3.4	-21.2	1.3
NC(=S)N=Nc1c(O)[nH]c2ccc(Br)cc12	14.0	6.6	21.8	33.8*
Cc1ccc2nc(C(=O)NCCN3CCOCC3)cn2c1	-2.6	0.0	x	7.4
COc1ccc(NC(=O)Cn2c(=O)n(CCC(=O)NC3CCCC3)c(=O)c3ccccc32)cc1Cl	4.3	0.5	5.2	11.8
CS(=O)(=O)c1cccc(N2CCN(Cc3ccc(F)cc3F)C2=O)c1	33.1*	-4.8	-27.1	8.7
Clc1ccc(-c2cnc(N3CCOCC3)nc2)cc1	9.9	3.0	13.3	44.4*
COc1cc(OC)cc(C(=O)Nc2cnc(-c3ccccc3)nc2)c1	13.8	23.3	52.0*	17.4
CC(C)OC(=O)c1cc2c(ccn2-c2ccc(F)cc2)n1CC(=O)NC1CCCCC1	17.6	46.7*	23.4	19.3
O=C(Nc1ccccc1)c1ccc(-c2ccc(N3CCCC3)nn2)cc1	21.5	13.0	22.1	38.7*
CCOC(=O)c1ccc(OCc2nc(-c3ccc(OC)c(OC)c3)no2)cc1	-5.4	0.4	-4.8	-9.3
O=c1cc(CNc2ccc(Br)cc2)nc2nc(-c3ccccc3)[nH]n12	41.5*	36.0*	81.9*	31.6*
CCN1CC[C@@]2(C(=O)Nc3ccccc3)CCN(C(=O)c3ccncn3)CC[C@@H]12	0.9	4.3	0.2	-2.0
COCCCN1CC(=O)N2C(c3ccc([N+](=O)[O-])cc3)c3[nH]c4ccccc4c3C[C@H]2C1=O (stereo partly drawn)	-15.3	-12.1	-22.1	-14.1
COc1ccccc1CNC(=O)c1cc(C2CC2)nc2c1cnn2C(C)C	-10.5	-8.1	-25.2	-39.9
Cc1ccc(Cn2c(C(=O)O)c(CNCc3cccc(Cl)c3)c3ccc(C)cc32)cc1	32.8*	12.1	12.5	43.2*
CCOC(=O)c1ccc(NC(=O)CSc2nnc(CNC(=O)c3ccc(OC)cc3)o2)cc1	4.4	-0.3	32.8*	35.4*
Cc1c(C(=O)Nc2ccc(Oc3ccccc3)cc2)nnn1-c1cccc(Cl)c1	49.9*	17.1	16.1	24.7
O=C(O)Cc1ccc(N2C(=O)Nc3ccccc3N2O)cc1	-1.0	-1.6	4.7	-7.7
CCc1cc(=O)n(CC(=O)NCc2ccc(C)cc2)c(N2CCOCC2)n1	0.6	9.3	9.0	9.0
CCN1C(=O)[C@H]2CN(C(C)=O)C[C@H]2C12CCN(S(=O)(=O)c1cccc(C)c1)CC2	15.9	10.7	-1.7	0.3
O=S(=O)(c1cccnc1)N1CCc2[nH]nc(-c3ccc(F)cc3)c2C1	0.0	1.5	-11.1	7.2
CCOc1ccc(-n2ccnc(SCC(=O)Nc3ccccc3F)c2=O)cc1	12.6	18.3	27.5	32.1*
CCOc1ccc(CCNC(=O)c2ccc3c(SCC(=O)O)c4c(nc3c2)CCC4)cc1OCC	42.1*	28.6	33.7*	-4.4
COc1ccc2c(c1)C=C(C(=O)Nc1ncc(Cc3ccc(C)cc3)s1)C=CO2	5.8	-1.1	-2.6	-15.8
SMILES	USP28 inh	OTUD3 block	USP17 block	USP30 block
CN1CC(=O)N(c2ccccc2)CC12CCN(Cc1nccn1C)C2 (stereo not drawn)	-14.6	-6.4	-8.0	-17.8
NC(=O)C1Cn2ccnc2C2(CCN(C(=O)NCCc3ccccc3)CC2)O1 (stereo not drawn)	-7.1	-1.1	-31.7	-18.5
Cc1cccc(-n2c(=O)[nH]c3c(C(N)=O)nc(-c4ccccn4)nc32)c1	13.5	7.5	-0.8	16.3
Oc1cccc2c(-c3ccc(O)c4c(O)cccc34)ccc(O)c12	92.4*	76.4*	98.1*	93.8*
Cc1ccc2[nH]c(=O)c(-c3noc(-c4ccc([N+](=O)[O-])cc4)n3)cc2c1	10.2	9.8	47.9*	42.3*
CCCCCCN1CC(=O)N2C(c3cccc4ccccc34)c3[nH]c4ccccc4c3C[C@H]2C1=O (stereo partly drawn)	-90.7	-87.4	-73.5	-334.8
CCOc1ccc(CCNC(=O)c2cccc3c2C(=O)N(CCOC)C3)cc1OCC	52.7*	-1.1	-16.2	-8.7
O=[N+]([O-])c1cccc(-c2nnc(-c3ccccn3)o2)c1	-5.8	0.0	-9.1	2.2
CC(C)(C)C(=O)Nc1ccsc1C(=O)O	-1.5	-2.5	12.8	0.2
CC(C)c1ccc(-n2c(=O)c3ccccc3c3ccccc3c2=O)cc1	12.4	14.1	2.7	35.0*
Cc1cc(C(=O)NCC2CCCO2)c2cccc(C)c2n1 (stereo not drawn)	-7.1	-9.7	-31.9	-49.7
CS(=O)(=O)N1CCc2ccc(C(=O)Nc3ccc(F)cc3)cc21	-7.5	-7.0	33.1*	-27.2
CC1(C)Cc2c(sc3nc(SCC(=O)Nc4ccccc4)nc(N)c23)CO1	31.0*	-35.2	16.2	-179.8
CC(=O)c1ccc(NC(=O)COc2coc(CN3CCc4ccccc4C3)cc2=O)cc1	-13.8	-23.5	46.3*	-78.4
CCCn1c(-c2ccc(CC)cc2)cn2c(-c3ccccc3)c(-c3ccccc3)nc12	16.8	16.8	33.4*	14.6
CCN1C(=O)c2ccccc2C(=O)[C@@]2(C)CN(Cc3c(C)nc4ccccn34)C[C@@H]12	12.9	17.6	16.0	24.3
COc1cccc(CNC(=O)c2ccc(Sc3ccc(C)cc3)c(NC(C)=O)c2)c1	0.6	-0.7	7.1	-8.8
O=C1CC(C(=O)Nc2ccc(Cl)cc2Cl)n2ncc(-c3ccccc3)c2N1 (stereo not drawn)	-10.2	-6.0	-6.6	-9.6
COC(=O)c1ccccc1NC(=O)CSc1nnc(-c2ccc(C(C)(C)C)cc2)n1C1CCCC1	11.6	-37.2	15.3	52.4*
Cc1ccc(C2=Nc3ccccc3N(CC(=O)Nc3cccc(C)c3C)C(=O)C2)cc1C	31.6*	30.8*	36.1*	33.9*
O=C(c1ccccc1Oc1ccccc1)N1CCn2c1nc1ccccc12	6.8	-5.9	-8.7	-1.5
Cc1cc(=O)oc2cc(OCC(=O)NCc3ccccn3)ccc12	10.6	8.0	11.9	19.5
COc1ccc(-c2nn3c(N4CCN(c5ccccn5)CC4)cc(C)nc3c2C)cc1	x	-5.0	84.4*	x
O=C(Nc1cnc(N2CCCCC2)nc1)c1ccccc1Br	-11.5	-17.8	-21.5	-36.4
COc1ccc(NC(=O)CSc2nnc(-c3cc4ccccc4n3C)o2)cc1	9.2	14.1	17.1	11.5
Cc1ccc(C)c(NC(=O)Cn2cc(C(=O)C3CC3)c3ccccc32)c1	57.0*	15.1	62.4*	75.8*
CC(CC(=O)OCC(=O)Nc1ccc2[nH]c(=O)[nH]c2c1)c1ccccc1 (stereo not drawn)	31.1*	-2.2	17.2	15.9
CC(C)c1ccc(C(C(=O)NC2CCCCC2)N(C(=O)c2cnccn2)c2ccc3c(c2)OCO3)cc1 (stereo not drawn)	4.9	0.4	8.9	11.7
COc1ccc(-n2nnc(C(=O)Nc3ccc(F)cc3F)c2C)cc1	-1.4	-0.9	27.4	13.4
CC(=O)Nc1ccc(S(=O)(=O)N2CCCC(C(=O)Nc3cccc4ccccc34)C2)cc1 (stereo not drawn)	28.7	-2.4	25.5	55.7*
